Peg3 promoter: Peg3 promoter activity inhibition | HeLa PEG-Prom luciferase reporter, luminescence, overnight | inhibition, % at 20 µM | 1.7% of 360,000 active | AID 588405;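 active = inhibition of at least 50% at 20 µM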
KKLEB cytotox: CF airway cell cytotoxicity counter-screen; KKLEB CF airway cells viability, ATPlite luminescence, overnight; hits give low values; cells stimulated with P. aeruginosa culture filtrate; activity change (cytotoxicity), % at 5 µM; 0.36% of 360,000 active;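 active = corrected activity change at or below -50% at 5 µM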
TROY NFkB inh: blocks TROY-dependent signaling in reporter cells | Q293 LMP1-TROYcd NF-kB luciferase reporter, 4 h | inhibition, % at 10 µM | 0.98% of 360,000 active | AID 1347056;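 active = compounds whose plate-normalised and pattern-corrected inhibition of the luciferase reporter signal at the single screening dose is 50% or more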
TWEAK Fn14 block: TWEAK-Fn14 signaling inhibition; inhibition, % at 10 µM; AID 1159606; 2% of 360,000 active; TWEAK-stimulated Fn14 reporter cells, luciferase luminescence, 8 h; in the data active = inhibition above about 50%
HIF-2a inh: HIF-2a inhibition; 786-0 RCC cells HIF-2a reporter, luciferase luminescence, overnight; inhibition, % at 18.8 µM; 0.72% of 360,000 active;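 active = inhibition of the luminescence signal of 40% or more relative to plate controls, in a single-dose primary screen at 18.75 µM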
CF NFkB inh: blocks PAF-induced NF-kB reporter in cystic fibrosis cells. 0.86% of 360,000 active. KKLEB NF-kB-GFP reporter, GFP fluorescence overnight. inhibition, % at 5 µM;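 active = at least 50% inhibition at 5 µM, scaled per plate between neutral and stimulator controls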;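 also: PAF is a Pseudomonas aeruginosa culture filtrate used as stimulus; plate controls were PAF-stimulated DMSO wells for no effect and unstimulated DMSO wells for full effect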
* = called active by the depositor; nt = no result given. Shown are actives, neighbours in structure and some others; about 4% of the full set was active somewhere.

SMILES	Peg3 promoter	KKLEB cytotox	TROY NFkB inh	TWEAK Fn14 block	HIF-2a inh	CF NFkB inh
C[C@]12CCC(=O)C=C1CC[C@@H]1[C@@H]2[C@@H](O)C[C@@]2(C)[C@H]1CC[C@]2(O)C(=O)CO	-5.3	2.7	23.7	-18.3	29.9	72.7*
COCCN1C(=O)/C(=C/c2ccc(Oc3ccc([N+](=O)[O-])cn3)c(OC)c2)SC1=Nc1ccccc1	4.8	-12.5	6.5	-11.8	-11.3	-7.1
O=C(NOCc1ccccc1)c1ccccc1	-127.0	1.9	-8.8	39.9	-124.0	4.7
O=C(Nc1ccc(OC(F)(F)F)cc1)Nc1cccc([N+](=O)[O-])c1	55.3*	-65.4*	24.0	56.4*	-165.5	65.7*
OCCCNc1ncnc2c1[nH]c1ccccc12	3.9	-4.7	-12.3	-5.8	9.7	13.0
COc1ccc(NC(=O)C2CCCN2S(=O)(=O)c2ccc3c(c2)C(C)(C)C(=O)N3C)cc1 (centres undefined)	2.4	-10.1	3.2	1.5	-1.3	-5.8
COc1ccc(OCC(=O)NC(=S)N2CCCc3ccccc32)cc1	-57.1	7.0	37.1	55.0*	-108.7	-8.0
CCOC(=O)c1c(NC(=O)COC(=O)c2ccccc2NC)sc(C(=O)N(C)C)c1C	32.9	-26.7	20.2	17.8	-1.8	39.1
N#Cc1nc(NCC(F)F)nc(Nc2cc(F)cc(F)c2)n1	107.1*	19.6	46.3	91.8*	7.7	73.1*
CC(=O)c1ccc(N(C(=O)c2csnn2)C(C(=O)NC2CCCC2)c2ccccc2)cc1 (centres undefined)	5.9	1.5	-4.9	2.1	8.8	-17.6
CCCC(O)(c1ccc(Cl)cc1)C(CN1CCOCC1)c1ccccc1 (centres undefined)	57.3*	1.8	-2.3	-6.7	2.4	-1.4
COc1ccc(OC)c(CN2C(=O)CSCC2(C)C(=O)Nc2c(C)cccc2C)c1 (centres undefined)	nt	nt	nt	nt	13.7	nt
CCCCc1ccc(Nc2nc(CCC)cc(=O)[nH]2)cc1	2.4	-1.6	5.9	5.2	-16.4	-12.4
CCOc1ccc(NC(=O)CN(C)C(=O)/C=C/c2ccco2)cc1OCC	13.1	12.8	-7.0	-1.7	-3.3	-16.5
COc1ccc(C(=O)O/N=C(\N)c2ccccn2)c(OC)c1	-27.7	-2.2	73.1*	88.0*	-77.9	-13.9
O=C(NCc1cccnc1)c1c[nH]c2cc3c(cc2c1=O)OCCO3	-218.7	-17.7	48.6	69.6*	-75.5	27.6
COc1cc(C(=O)NCCC(=O)NCc2cccs2)cc(OC)c1OC	3.3	0.7	-10.0	0.7	7.8	-19.9
COc1ccc(CCN(C(=O)c2ccc(F)cc2)C2=CC3CCC(C2)N3C)cc1OC (centres undefined)	-0.9	-3.5	-4.7	68.4*	12.5	-6.0
CC(=O)NCC(c1cccs1)S(=O)(=O)c1ccc(F)cc1 (centres undefined)	0.3	11.1	4.0	-1.1	12.5	1.1
CCOC(=O)c1ccc(-c2ccc3oc(-c4ccsc4)cc(=O)c3c2)cc1F	-44.5	2.3	-34.2	-84.5	-62.0	12.5
COc1ccc2[nH]c3c(NCCCOC(C)C)ncnc3c2c1	-98.3	8.4	-9.0	3.2	-174.2	2.1
CCc1nc2ccc(C(=O)Nc3cccc(OCC(=O)N(C)C)c3)cn2c1N(CCC(C)C)CCN(C)C	3.7	7.2	1.2	-6.2	-0.7	-12.0
COC(=O)c1ccc(N/C=C\C(=O)c2ccc3c(c2)OCO3)cc1	-123.6	-7.2	-37.1	1.0	-66.2	-22.5
COc1ccc(C)cc1NC(=O)N1CCCc2ccccc21	-2.1	3.1	70.2*	55.2*	-12.7	-3.6
CC(=O)Oc1ccccc1Cn1c(C)c(C(=O)NCc2ccccc2C(F)(F)F)sc1=O	25.1	-15.4	-3.7	11.7	3.3	31.9
SMILES	Peg3 promoter	KKLEB cytotox	TROY NFkB inh	TWEAK Fn14 block	HIF-2a inh	CF NFkB inh
COc1ccc(NC(=O)CC2C(=O)N(Cc3ccccc3)C(=S)N2CCN2CCOCC2)cc1 (centres undefined)	1.0	-7.0	-14.4	37.2	1.9	-19.4
COc1ccc(N2CCCC2)c(NC(=O)c2ccc([N+](=O)[O-])o2)c1	53.0*	-26.4	4.1	-9.9	-15.9	-1.4
CC(C)(C)CN1CCC(n2nccc2NC(=O)c2ccccc2Cl)CC1	11.4	-19.1	-18.2	-6.5	8.2	32.5
Cc1ccc(S(=O)(=O)Nc2ccc3c(c2)C(=O)c2ccccc2-3)cc1	13.5	0.2	52.8*	33.2	1.3	-12.4
O=C(COc1ccccc1)NC(=S)N1CCc2ccccc21	-90.9	1.3	-12.2	-10.8	-123.1	-5.1
CCOC(=O)c1sc(NC(=O)CSc2nnc(C(C)C)n2CC)nc1C	52.0*	-8.7	3.3	13.4	5.0	-4.3
COc1cc(/C=C2\SC(=Nc3ccccc3)N(CCc3c[nH]c4ccccc34)C2=O)ccc1OC(C)C(=O)O (centres undefined)	3.0	-17.4	58.8*	45.2	1.5	-36.3
OC(CNC1CCCCC1)CON=C1CCSc2c(Cl)cccc21 (centres undefined)	95.6*	-21.8	-13.6	-14.2	-13.6	31.8
COC(=O)c1ccc(C(=O)OC)c(NC(=O)CN(c2ccc3c(c2)OCO3)S(C)(=O)=O)c1	7.2	0.0	56.8*	22.6	-0.9	-18.2
O=[N+]([O-])c1ccc(NC(=S)N2CCN(c3ccccc3)CC2)cc1	8.6	-3.6	7.8	55.9*	-5.8	15.9
CN(C(=O)c1cccc(NC(=O)Cc2ccc(NC(=O)C3CCN(C(=O)c4ccccc4)CC3)cc2)c1)C1CCCC1	10.4	-11.8	8.5	-1.6	9.5	-2.2
O=C1CCc2cc(Br)ccc2O1	3.7	1.2	5.5	10.8	10.2	9.0
Cn1nc(C(F)(F)F)c(/C=N/OC(=O)c2ccccc2)c1SCc1ccccc1Cl	52.8*	2.6	24.1	-2.2	-64.7	26.6
O=C(NNC(=O)C12CC3CC(CC(C3)C1)C2)c1ccccn1	60.2*	-9.0	-10.6	-78.7	0.4	22.8
CCCCSC(=S)NC1CCS(=O)(=O)C1 (centres undefined)	18.1	-10.9	16.1	57.2*	31.8	40.4
COc1cccc(CN2CC(C(=O)N(C)CCCC3CCCC3)CCC2=O)c1 (centres undefined)	-4.2	1.4	-27.3	-15.7	-25.5	10.1
COc1ccc(-c2nc3ccc(Cl)cn3c2CC(C)(C)C)cc1OC	7.8	-1.6	6.2	22.9	12.3	13.9
Cc1cc(C(=O)C(C)OC(=O)c2ccc(NC(=O)CC#N)cc2)c(C)n1-c1ccccc1 (centres undefined)	-16.7	13.7	44.7	64.0*	5.5	-13.1
Cc1ccc2[nH]c(C)c(/C=N/Nc3nc4ccccc4s3)c2c1	-9.4	-11.6	38.7	60.2*	-68.7	-10.5
CC(C)NC1=C(Cl)C(=O)c2ccccc2C1=O	-36.0	-22.2	-27.8	14.5	-53.5	50.1*
O=C(Nc1cccc(NC(=O)c2cccc([N+](=O)[O-])c2)n1)c1cccc([N+](=O)[O-])c1	2.8	-17.7	23.8	-8.8	-7.0	25.9
